Experimental data from PubChem BioAssay (EPA / NIEHS).
Records with an inconclusive call do not appear. Active and inactive are the calls of the source. Rule for the calls: active = hit-call score of the fitted dose curve at least 0.9, where 1 is the maximum; inconclusive = response in the unintended direction; inactive = score below 0.9.

Each molecule was assayed against human RAR-related Orphan Receptor gamma (RORg), RORC (gene 6097) (UniProt P51449) (assay: ATG_RORg_TRANS: Attagene TRANS-FACTORIAL HepG2 Assay for human RAR-related Orphan Receptor gamma (RORg) (AID 2283011)).
How it was run: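 Readout: reporter transcript induction (RT-PCR, fluorescent primer extension, capillary electrophoresis) after 24 h compound exposure of transiently transfected HepG2 cells carrying a RORg-Gal4 chimera and GAL4-UAS reporters; DMSO served as baseline, with increasing signal fitted.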

Sequence of human RAR-related Orphan Receptor gamma (RORg), RORC (gene 6097) (P51449 whole entry, looked up, the tested form may be a part): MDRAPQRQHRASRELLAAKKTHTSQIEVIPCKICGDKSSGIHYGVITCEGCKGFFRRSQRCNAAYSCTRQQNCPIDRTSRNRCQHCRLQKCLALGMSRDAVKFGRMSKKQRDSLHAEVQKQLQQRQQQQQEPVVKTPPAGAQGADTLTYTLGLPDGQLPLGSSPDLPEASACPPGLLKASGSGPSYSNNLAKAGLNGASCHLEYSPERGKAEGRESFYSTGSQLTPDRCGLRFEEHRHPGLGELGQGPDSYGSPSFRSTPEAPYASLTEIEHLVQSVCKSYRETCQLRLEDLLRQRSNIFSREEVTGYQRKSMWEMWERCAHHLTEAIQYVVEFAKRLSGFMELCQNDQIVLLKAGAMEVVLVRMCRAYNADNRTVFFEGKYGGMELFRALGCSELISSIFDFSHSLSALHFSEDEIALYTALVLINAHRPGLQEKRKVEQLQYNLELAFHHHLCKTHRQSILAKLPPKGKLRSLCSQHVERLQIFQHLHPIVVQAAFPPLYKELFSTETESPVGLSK

SMILES	outcome
CC(=O)OCCOC(C)=O	inactive
Cc1ccc(C(=O)O)o1	inactive
CCCCCC(CO)CCC (stereo not drawn)	inactive
CC(CC(C)(C)C)CC(C)(C)CC(C)(C)C (stereo not drawn)	inactive
CCN(CC)c1ccc(C(=C2C=CC(=[N+](CC)CC)C=C2)c2ccc(S(=O)(=O)O)cc2S(=O)(=O)[O-])cc1	inactive
CCCCCC(=O)OCCc1ccccc1	inactive
C=CC(C)(CCC=C(C)C)OC=O (stereo not drawn)	inactive
c1ccc2c(c1)c1cccc3ccc4cccc2c4c31	inactive
Nc1cc([N+](=O)[O-])ccc1Cl	inactive
Cc1ccc2n[nH]nc2c1	inactive
O=C(O)c1ccc(C(=O)O)cc1	inactive
O=C(O)c1cn(-c2ccc(F)cc2)c2cc(N3CCNCC3)c(F)cc2c1=O	inactive
CCCCCCCCCCCCN	inactive
CCCCCCOC(=O)CC	inactive
CCC(C)CCCC(C)(C)O (stereo not drawn)	inactive
Cc1ccc2sc3cccc(C)c3c2c1	inactive
CC1CCC(C(C)(C)O)CC1 (stereo not drawn)	inactive
CCCCOCCOCCOCCOCCO	inactive

SMILES	outcome
OCCOc1cccc(OCCO)c1	inactive
CCCC(=O)OCCC(C)CCC=C(C)C (stereo not drawn)	inactive
O=C1CCCCCCCCCCCCCCO1	inactive
Cc1ccc(C(C)C)cc1O	inactive
CC(=O)OCc1ccc2c(c1)OCO2	inactive
OC1C(O)C(O)C(O)C(O)C1O (stereo not drawn)	inactive
CC1=CCC2C(C1)C2(C)C (stereo not drawn)	inactive
CC1=CC(=O)NS(=O)(=O)O1	inactive
CC1CC(OC(=O)c2ccccc2O)CC(C)(C)C1 (stereo not drawn)	inactive
C=CC(=O)OCC(O)COc1ccccc1 (stereo not drawn)	inactive
CCCCCCCCCCCCSC	inactive
Sc1nc(S)nc(S)n1	inactive
C=CC(=O)OCCOCCOCC	inactive
CC(C#N)(CCC(=O)O)N=NC(C)(C#N)CCC(=O)O (stereo not drawn)	inactive
CC[Si](OC(C)=O)(OC(C)=O)OC(C)=O	inactive
O=C1C(c2[nH]c3ccc(S(=O)(=O)O)cc3c2O)=Nc2ccc(S(=O)(=O)O)cc21	inactive
CC(C)OP(=O)(CP(=O)(OC(C)C)OC(C)C)OC(C)C	inactive
CC(C)(C)C(=O)c1ccccc1	inactive

The molecules below were run against Retinoic acid receptor RXR-alpha (Homo sapiens) (UniProt P19793) (assay: ATG_RXRa_TRANS: Attagene TRANS-FACTORIAL HepG2 Assay for human Retinoid X Receptor alpha (RXRa) (AID 2283012)).
How it was run: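 Measures exogenous chimeric NR-GAL4 activity in transfected HepG2 liver cells after 24 h of dosing. Induced reporter mRNA was detected by RT-PCR with capillary electrophoresis, and gain of signal was analysed against DMSO.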

Sequence of Retinoic acid receptor RXR-alpha (Homo sapiens) (P19793 whole entry, looked up, the tested form may be a part): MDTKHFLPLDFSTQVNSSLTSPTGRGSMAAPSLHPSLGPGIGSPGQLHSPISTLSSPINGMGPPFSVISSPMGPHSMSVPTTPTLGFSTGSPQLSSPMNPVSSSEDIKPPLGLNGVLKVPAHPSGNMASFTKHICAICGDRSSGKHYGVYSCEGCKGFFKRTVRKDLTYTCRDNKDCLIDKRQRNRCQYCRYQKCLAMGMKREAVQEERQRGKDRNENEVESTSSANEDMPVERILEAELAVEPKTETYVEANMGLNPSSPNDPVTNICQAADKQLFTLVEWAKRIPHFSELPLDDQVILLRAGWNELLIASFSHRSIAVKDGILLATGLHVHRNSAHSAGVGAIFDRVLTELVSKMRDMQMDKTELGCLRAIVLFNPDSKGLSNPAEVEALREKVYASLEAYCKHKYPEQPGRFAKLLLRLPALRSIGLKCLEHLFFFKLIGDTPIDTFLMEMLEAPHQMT

SMILES	outcome
O=C(O)CCCCCCCC(=O)O	inactive
CCC(C)(O)CCC=C(C)C (stereo not drawn)	inactive
C=CC[N+](C)(C)CC=C	inactive

Each molecule was assayed against human Retinoid X Receptor beta (RXRb), RXRB (gene 6257) (UniProt P28702) (assay: ATG_RXRb_TRANS: Attagene TRANS-FACTORIAL HepG2 Assay for human Retinoid X Receptor beta (RXRb) (AID 2283013)).
How it was run: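 Chimeric receptor-Gal4 activity was assessed in transiently transfected human HepG2 cells after 24 h exposure. Transcripts from GAL4-UAS reporters were quantified by fluorescent RT-PCR and capillary electrophoresis, with DMSO as negative control and baseline.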

Sequence of human Retinoid X Receptor beta (RXRb), RXRB (gene 6257) (P28702 whole entry, looked up, the tested form may be a part): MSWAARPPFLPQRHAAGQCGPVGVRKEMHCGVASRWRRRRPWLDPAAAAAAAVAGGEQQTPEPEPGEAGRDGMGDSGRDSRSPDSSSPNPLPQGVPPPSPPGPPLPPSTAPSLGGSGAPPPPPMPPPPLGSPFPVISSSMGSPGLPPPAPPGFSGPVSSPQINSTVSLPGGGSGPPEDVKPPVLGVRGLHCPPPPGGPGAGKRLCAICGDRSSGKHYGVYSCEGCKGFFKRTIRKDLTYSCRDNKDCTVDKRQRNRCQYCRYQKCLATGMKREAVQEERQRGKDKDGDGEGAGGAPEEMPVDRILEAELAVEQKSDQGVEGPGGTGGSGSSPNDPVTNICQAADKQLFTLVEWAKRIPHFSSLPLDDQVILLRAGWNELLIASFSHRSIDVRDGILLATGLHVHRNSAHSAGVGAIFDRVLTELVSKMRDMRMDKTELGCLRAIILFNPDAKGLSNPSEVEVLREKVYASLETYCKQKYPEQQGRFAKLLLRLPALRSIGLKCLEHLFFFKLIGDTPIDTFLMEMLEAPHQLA

SMILES	outcome	AC50
CCCCCC(CO)CCC (stereo not drawn)	inactive	
CC(CC(C)(C)C)CC(C)(C)CC(C)(C)C (stereo not drawn)	inactive	
CCN(CC)c1ccc(C(=C2C=CC(=[N+](CC)CC)C=C2)c2ccc(S(=O)(=O)O)cc2S(=O)(=O)[O-])cc1		100 µM (active)
CCCCCC(=O)OCCc1ccccc1	inactive	
c1ccc2c(c1)c1cccc3ccc4cccc2c4c31		10.2 µM (active)
Cc1ccc2n[nH]nc2c1	inactive	
O=C(O)c1cn(-c2ccc(F)cc2)c2cc(N3CCNCC3)c(F)cc2c1=O	inactive	
CCCCCCCCCCCCN	inactive	
CCCCCCOC(=O)CC	inactive	
CCC(C)CCCC(C)(C)O (stereo not drawn)	inactive	
Cc1ccc2sc3cccc(C)c3c2c1	inactive	
O=C1CCCCCCCCCCCCCCO1		100 µM (active)
Cc1ccc(C(C)C)cc1O		100 µM (active)
CC(=O)OCc1ccc2c(c1)OCO2	inactive	
OC1C(O)C(O)C(O)C(O)C1O (stereo not drawn)	inactive	
C=CC(=O)OCC(O)COc1ccccc1 (stereo not drawn)	inactive	
CCCCCCCCCCCCSC		100 µM (active)
Sc1nc(S)nc(S)n1	inactive	
CC(C#N)(CCC(=O)O)N=NC(C)(C#N)CCC(=O)O (stereo not drawn)	inactive	
CC(C)OP(=O)(CP(=O)(OC(C)C)OC(C)C)OC(C)C	inactive	

The molecules below were run against human Thyroid Receptor alpha (THRa1), THRA (gene 7067) (UniProt P10827) (assay: ATG_THRa1_TRANS: Attagene TRANS-FACTORIAL HepG2 Assay for human Thyroid Receptor alpha (THRa1) (AID 2283014)).
How it was run: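 HepG2 cells transiently transfected with multiplexed GAL4-UAS reporter units for exogenous chimeric THRa1-Gal4; reporter mRNA measured 24 h after dosing by RT-PCR, 6-FAM labelling, HpaI digestion and capillary electrophoresis. Gain-of-signal fitted versus DMSO baseline.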

Sequence of human Thyroid Receptor alpha (THRa1), THRA (gene 7067) (P10827 whole entry, looked up, the tested form may be a part): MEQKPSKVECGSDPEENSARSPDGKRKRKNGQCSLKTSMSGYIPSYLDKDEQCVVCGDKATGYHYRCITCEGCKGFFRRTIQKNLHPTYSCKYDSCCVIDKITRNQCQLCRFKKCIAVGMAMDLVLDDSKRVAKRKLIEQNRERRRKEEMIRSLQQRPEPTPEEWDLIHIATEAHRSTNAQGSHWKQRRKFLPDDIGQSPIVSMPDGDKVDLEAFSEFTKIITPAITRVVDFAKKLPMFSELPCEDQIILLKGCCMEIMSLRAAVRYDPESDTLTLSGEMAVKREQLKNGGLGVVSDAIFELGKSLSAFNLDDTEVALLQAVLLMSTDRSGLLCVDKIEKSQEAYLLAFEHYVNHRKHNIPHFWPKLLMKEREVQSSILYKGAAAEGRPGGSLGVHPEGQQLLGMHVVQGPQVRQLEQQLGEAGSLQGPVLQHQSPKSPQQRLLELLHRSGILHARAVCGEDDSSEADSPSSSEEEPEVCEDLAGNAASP

SMILES	outcome
CC(=O)OCCOC(C)=O	inactive
Cc1ccc(C(=O)O)o1	inactive
CCCCCC(CO)CCC (stereo not drawn)	inactive
CC(CC(C)(C)C)CC(C)(C)CC(C)(C)C (stereo not drawn)	inactive
CCN(CC)c1ccc(C(=C2C=CC(=[N+](CC)CC)C=C2)c2ccc(S(=O)(=O)O)cc2S(=O)(=O)[O-])cc1	inactive
CCCCCC(=O)OCCc1ccccc1	inactive
C=CC(C)(CCC=C(C)C)OC=O (stereo not drawn)	inactive
c1ccc2c(c1)c1cccc3ccc4cccc2c4c31	inactive
Nc1cc([N+](=O)[O-])ccc1Cl	inactive
Cc1ccc2n[nH]nc2c1	inactive
O=C(O)c1ccc(C(=O)O)cc1	inactive
O=C(O)c1cn(-c2ccc(F)cc2)c2cc(N3CCNCC3)c(F)cc2c1=O	inactive
CCCCCCOC(=O)CC	inactive
CCC(C)CCCC(C)(C)O (stereo not drawn)	inactive
Cc1ccc2sc3cccc(C)c3c2c1	inactive
CC1CCC(C(C)(C)O)CC1 (stereo not drawn)	inactive
CCCCOCCOCCOCCOCCO	inactive
OCCOc1cccc(OCCO)c1	inactive
CCCC(=O)OCCC(C)CCC=C(C)C (stereo not drawn)	inactive
OC1C(O)C(O)C(O)C(O)C1O (stereo not drawn)	inactive
CC1=CCC2C(C1)C2(C)C (stereo not drawn)	inactive
CC1=CC(=O)NS(=O)(=O)O1	inactive
CC1CC(OC(=O)c2ccccc2O)CC(C)(C)C1 (stereo not drawn)	inactive
CCCCCCCCCCCCSC	inactive
C=CC(=O)OCCOCCOCC	inactive
CC(C#N)(CCC(=O)O)N=NC(C)(C#N)CCC(=O)O (stereo not drawn)	inactive
O=C1C(c2[nH]c3ccc(S(=O)(=O)O)cc3c2O)=Nc2ccc(S(=O)(=O)O)cc21	inactive
CC(C)OP(=O)(CP(=O)(OC(C)C)OC(C)C)OC(C)C	inactive
CC(C)(C)C(=O)c1ccccc1	inactive
